Data as given in PubChem BioAssay (Tox21).
Results filed as inconclusive are left out. Activity calls are given as the source filed them. Unless noted, calls follow the shape of the dose curve; as a rule, active = well fitted curve in the direction sought with a large enough effect in the repeat runs; inconclusive = weak or mixed curves; inactive = no such curve, though single readings can be large; an effect the other way counts as inactive or inconclusive.

Tests used:
[1] = qHTS assay to identify small molecule agonists of H2AX (AID 1224845; active = well fitted activation curve with a large enough effect in the signal ratio in the repeat runs, not every such curve was filed as active; the % refers to the signal ratio; also: potency is read from the fitted curve at half-maximal effect)
Summary of the method: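 Phospho-H2AX Ser139 measured by HTRF (ex 320 nm; em 665 and 620 nm) after 24 hr antibody incubation. Compounds, 15 concentrations, 0.76% DMSO, were applied to CHO-K1 cells for 3hr at 37C before lysis.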

[2] = qHTS assay to identify small molecule agonists of the hypoxia (HIF-1) signaling pathway (AID 1224846; active = well fitted activation curve with a large enough effect in the signal ratio in the repeat runs, not every such curve was filed as active; the % refers to the signal ratio)
Summary of the method: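 HRE-bla ME-180 cells (beta-lactamase reporter under hypoxia response element) were plated at 2,000 cells/well in medium with 0.5% dialyzed FBS, rested 5 hrs, then given compounds in DMSO for 17 hrs at 37C, 5% CO2. Reporter induction was read with CCF4-AM FRET substrate.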

[3] = qHTS assay to identify small molecule agonists of H2AX - cell viability counter screen (AID 1224847; calls by dose curve; also: nearly all actives have a fitted effect of over 30% in size; also: potency is read from the fitted curve at half-maximal effect)
Summary of the method: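 For this counter screen, overnight-attached CHO-K1 cells received test compounds (15 concentrations, 0.76% DMSO final); 3 hr later at 37C, CellTiter-Glo reagent was added and luminescence recorded after 30 min at room temperature.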

[4] = qHTS assay to identify small molecule antagonists of the estrogen related receptor (ERR) signaling pathway from Tox21 library (AID 1224848); also: nearly all actives have a fitted effect of over 50% in size
Summary of the method: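 Reading was by luminescence 30 min after ONE-Glo addition. Before that, ERR cells at 2,000 per well had rested 6 h at 37 C/5% CO2 and then received pin-tooled compounds in DMSO for 18 h at 37 C.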

[5] = qHTS RealTime-Glo MT Cell Viability Assay in HepG2 cells - 24 hour (AID 1224867); also: nearly all actives have a fitted effect of over 50% in size
Summary of the method: (§1)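 Cell number in HepG2 cultures estimated from NanoLuc luminescence generated by metabolic reduction of a prosubstrate by living cells. The homogeneous, nonlytic format allowed repeated reads at 0, 8, 16, 24, 32 and 40 h of compound exposure.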

[6] = A CellTox Green Cytotoxicity Assay to monitor cytotoxicity in HEK293 cells - 0 hour (AID 1224869); also: nearly all actives have a fitted effect of over 50% in size
Summary of the method: (§2)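 HEK293 cells premixed with CellTox Green dye were seeded at 600 cells/well and left 5 h at 37 C/5% CO2 before pin transfer of 23 nL compound in DMSO. Fluorescence from dye bound to dead-cell DNA was read during 40 h treatment.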

[7] = qHTS RealTime-Glo MT Cell Viability Assay in HepG2 cells - 40 hour (AID 1224870); also: nearly all actives have a fitted effect of over 50% in size
Summary of the method: (§3)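 Real-time viability: cells seeded at 600 per well together with NanoLuc and cell-permeant prosubstrate, compounds added after 5 h incubation. Luminescence tracked at 0, 8, 16, 24, 32 and 40 h of exposure.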

[8] = A CellTox Green Cytotoxicity Assay to monitor cytotoxicity in HEK293 cells - 40 hour (AID 1224871); also: nearly all actives have a fitted effect of over 45% in size
Summary of the method: as §2

[9] = qHTS RealTime-Glo MT Cell Viability Assay in HEK293 cells - 16 hour (AID 1224872)
Summary of the method: (§4)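 Homogeneous bioluminescent viability format in HEK293 cells (600 cells/well). Following 5 h at 37 C/5% CO2, 23 nL compound was pintooled; the signal was measured repeatedly during 40 h incubation.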

[10] = qHTS RealTime-Glo MT Cell Viability Assay in HepG2 cells - 8 hour (AID 1224873); also: nearly all actives have a fitted effect of over 55% in size
Summary of the method: as §3

[11] = A CellTox Green Cytotoxicity Assay to monitor cytotoxicity in HEK293 cells - 24 hour (AID 1224875); also: nearly all actives have a fitted effect of over 45% in size
Summary of the method: as §2

[12] = qHTS RealTime-Glo MT Cell Viability Assay in HepG2 cells - 32 hour (AID 1224877); also: nearly all actives have a fitted effect of over 55% in size
Summary of the method: as §1

[13] = A CellTox Green Cytotoxicity Assay to monitor cytotoxicity in HepG2 cells - 40 hour (AID 1224879); also: nearly all actives have a fitted effect of over 40% in size
Summary of the method: (§5)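 HepG2 cells were seeded together with the CellTox Green dye at 600 cells/well, left 5 h at 37 C/5% CO2, then given compounds in DMSO. Fluorescence from dye bound to dead-cell DNA was read repeatedly over 40 h of treatment at 37 C.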

[14] = qHTS RealTime-Glo MT Cell Viability Assay in HEK293 cells - 0 hour (AID 1224880); also: top concentration of the series differs between compounds; nearly all actives have a fitted effect of over 45% in size
Summary of the method: (§6)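 HEK293 cells mixed with RealTime-Glo reagents (NanoLuc plus cell-permeant prosubstrate) at 600 cells/well, preincubated 5 h at 37 C/5% CO2, then given 23 nL compound in DMSO. Nonlytic luminescence from viable cells was read at 0, 8, 16, 24, 32 and 40 h.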

[15] = A CellTox Green Cytotoxicity Assay to monitor cytotoxicity in HEK293 cells - 32 hour (AID 1224881); also: nearly all actives have a fitted effect of over 40% in size
Summary of the method: as §2

[16] = qHTS RealTime-Glo MT Cell Viability Assay in HEK293 cells - 32 hour (AID 1224868)
Summary of the method: as §4

[17] = qHTS RealTime-Glo MT Cell Viability Assay in HEK293 cells - 40 hour (AID 1224874); conditions: RealTime-Glo luminescence; max response: active compounds read low; also: nearly all actives have a fitted effect of over 50% in size
Summary of the method: as §6

[18] = A CellTox Green Cytotoxicity Assay to monitor cytotoxicity in HepG2 cells - 16 hour (AID 1224876); also: nearly all actives have a fitted effect of over 45% in size
Summary of the method: as §5

[19] = A CellTox Green Cytotoxicity Assay to monitor cytotoxicity in HepG2 cells - 24 hour (AID 1224878); also: nearly all actives have a fitted effect of over 45% in size
Summary of the method: as §5

[20] = qHTS assay to identify small molecule agonists of the estrogen related receptor (ERR) signaling pathway from Tox21 library (AID 1224849; calls by dose curve; also: nearly all actives have a fitted effect of over 15% in size); conditions: ERR reporter cell line, ONE-Glo luciferase, 18 h; at 92.4 µM (top of the series) unless noted
Summary of the method: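 ERR reporter cell line (NTP) seeded, rested 6 h at 37 C/5% CO2, then pinned with Tox21 compounds in DMSO. After 18 h at 37 C, ONE-Glo luciferase luminescence was read following 30 min at room temperature.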
% is scaled to controls: 0 for no effect and ±100 for the full control effect.

C[C@H]1[C@H]2CC[C@H]3[C@@H]4CC=C5C[C@@H](N(C)C)CC[C@]5(C)[C@H]4CC[C@]23CN1C
inactive: Potency [1] | Potency [2] | Potency [3] | Potency [4] | Potency [5] | Potency [6] | Potency [7] | Potency [8] | Potency [9] | Potency [10] | Potency [11] | Potency [12] | Potency [13] | Potency [14] | Potency [15]

O=[N+]([O-])c1ccccc1Nc1ccccc1
inactive: Potency [1] | Potency [2] | Potency [3] | Potency [5] | Potency [16] | Potency [6] | Potency [7] | Potency [8] | Potency [9] | Potency [10] | max response [17] 0.685% | Potency [11] | Potency [18] | Potency [12] | Potency [19] | Potency [13] | Potency [14] | Potency [15]

CCCCCOC(=O)CCCC
inactive: Potency [1] | Potency [2] | Potency [3] | Potency [5] | Potency [16] | Potency [6] | Potency [7] | Potency [8] | Potency [9] | Potency [10] | max response [17] -0.909% | Potency [11] | Potency [18] | Potency [12] | Potency [19] | Potency [13] | Potency [14] | Potency [15]

CCCCC(CC)COC(=O)c1ccccc1C(=O)O (stereo not given)
inactive: Potency [1] | Potency [2] | Potency [3] | activity change, positive = activation [20] -12.5% | Potency [5] | Potency [6] | Potency [7] | Potency [8] | Potency [9] | Potency [10] | Potency [11] | Potency [18] | Potency [12] | Potency [19] | Potency [13] | Potency [14] | Potency [15]

NC(=O)NS(=O)(=O)c1ccc(N)cc1
inactive: Potency [1] | Potency [2] | Potency [3] | Potency [5] | Potency [16] | Potency [6] | Potency [7] | Potency [8] | Potency [9] | Potency [10] | max response [17] 2.7% | Potency [11] | Potency [18] | Potency [12] | Potency [13] | Potency [14] | Potency [15]

CCN(CCC#N)c1ccc(N=Nc2c(Cl)cc([N+](=O)[O-])cc2Cl)cc1
inactive: Potency [1] | Potency [2] | activity change, positive = activation [20] -27% | Potency [16] | Potency [6] | Potency [8] | Potency [9] | max response [17] -15.8% | Potency [11] | Potency [19] | Potency [13] | Potency [15]
active: Potency [3] 56.6 µM

Cc1ccc(-n2nc(C(C)(C)C)cc2NC(=O)Nc2ccc(OCCN3CCOCC3)c3ccccc23)cc1
inactive: Potency [2] | Potency [3] | activity change, positive = activation [20] -18.8% [at 42.5 µM] | Potency [5] | Potency [6] | Potency [7] | Potency [8] | Potency [10] | Potency [11] | Potency [18] | Potency [12] | Potency [13] | Potency [14] | Potency [15]
active: Potency [1] 49.2 µM

C/C=C(\C)C(=O)OCc1ccccc1
inactive: Potency [1] | Potency [2] | Potency [3] | Potency [4] | activity change, positive = activation [20] 5.16% | Potency [5] | Potency [16] | Potency [6] | Potency [7] | Potency [9] | Potency [10] | max response [17] -2.09% | Potency [11] | Potency [18] | Potency [19] | Potency [13] | Potency [14] | Potency [15]

N#CC1(c2ccc(F)cc2)CCC(=O)CC1
inactive: Potency [1] | Potency [2] | Potency [3] | Potency [4] | activity change, positive = activation [20] 6.11% [at 42.5 µM] | Potency [5] | Potency [16] | Potency [6] | Potency [7] | Potency [8] | Potency [9] | Potency [10] | max response [17] 6.72% | Potency [11] | Potency [18] | Potency [12] | Potency [13] | Potency [14] | Potency [15]

O=C(O)c1ccc(Cl)c(Cl)c1
inactive: Potency [1] | Potency [2] | Potency [3] | Potency [4] | activity change, positive = activation [20] -1.94% | Potency [5] | Potency [16] | Potency [6] | Potency [7] | Potency [8] | Potency [9] | Potency [10] | max response [17] 2.99% | Potency [11] | Potency [18] | Potency [12] | Potency [13] | Potency [14] | Potency [15]

CCC(C)(C)C1CCCCC1OC(C)=O (stereo not given)
inactive: Potency [1] | Potency [2] | Potency [3] | Potency [4] | activity change, positive = activation [20] -0.855% | Potency [5] | Potency [16] | Potency [6] | Potency [7] | Potency [8] | Potency [9] | Potency [10] | max response [17] 6.6% | Potency [11] | Potency [18] | Potency [12] | Potency [19] | Potency [13] | Potency [14] | Potency [15]

c1ccc(CSCc2ccccc2)cc1
inactive: Potency [1] | Potency [2] | Potency [3] | Potency [5] | Potency [16] | Potency [6] | Potency [7] | Potency [8] | Potency [9] | Potency [10] | max response [17] -5.29% | Potency [11] | Potency [18] | Potency [12] | Potency [19] | Potency [13] | Potency [14] | Potency [15]

CN(C)c1ccc(SC#N)cc1
inactive: Potency [1] | Potency [2] | Potency [3] | Potency [5] | Potency [16] | Potency [6] | Potency [7] | Potency [8] | Potency [9] | Potency [10] | max response [17] 0.13% | Potency [11] | Potency [18] | Potency [12] | Potency [19] | Potency [13] | Potency [14] | Potency [15]
